From the supplement of paper PMC10849652
Of roughly 8,800 targets only a part is listed; those with a hit were picked by preference. About 0.5% of all pairs of compound and target were hits. A number with no mark means an inactive call.

Tests used:
Test in all cases: log2 fold change, soluble protein after heating vs DMSO (PISA); higher = thermal stabilisation; K562 lysate, 10 uM; active = over 0.2 and 3.5 SD of the protein, either way, in both replicates (recomputed)
erlotinib = compound: C#Cc1cccc(Nc2ncnc3cc(OCCOC)c(OCCOC)cc23)c1 [erlotinib]
Summary of the method: (§1)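 K562 pellets were dounce-homogenised in PBS pH 7.4 containing 1 mM MgCl2, and the crude extract, at 1 mg/mL protein, was exposed to 10 μM compound for 30 min. Aliquots were heated for 3 min across 48°C-58°C, pooled, brought to 0.5% NP-40 at 4°C and spun at 21,000xg for 90 min, with the supernatant taken as soluble protein. TMTpro 16plex LC-MS/MS with equalised channel sums quantified that protein. Values are log-two fold changes in thermal stability relative to solvent controls, taken from duplicates.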

[1] = compound: C/C(=N\NC(=O)C1=CC(=CC=C1)S(=O)(=O)N2CCOCC2)/C3=C(C=CC(=C3)Cl)O
Summary of the method: as §1

[2] = compound: C1=CC(=CC=C1C2=NC3=C(N2)C=C(C=C3)C(=O)N)OC4=CC=C(C=C4)Cl
Summary of the method: as §1

[3] = compound: C1=CC2=C(C=CC(=C2)/C=C\3/C(=O)NC(=NCC4=CC=CS4)S3)N=C1
Summary of the method: as §1

[4] = compound: C1=CC2=NC=CN=C2C=C1/C=C/3\C(=O)NC(=O)S3
Summary of the method: as §1

[5] = compound: C1=CC=C(C=C1)C2=NC(=C(N2)C3=CC=NC=C3)C4=CC(=C(C=C4)Cl)O
Summary of the method: as §1

[6] = compound: C1=CC=C2C(=C1)C3=NNC4=CC=CC(=C43)C2=O
Summary of the method: as §1

[7] = compound: C1CCN(C1)C(=O)NC2=CC=CC(=C2)NC3=NC=C(C(=N3)NCCC4=CN=CN4)Br
Summary of the method: as §1

[8] = compound: C1CN(CCC1(CC2=CC=C(C=C2)Cl)N)C3=NC=NC4=C3C=CN4
Summary of the method: as §1

IRAK-1-4 Inhibitor I = compound: C1COCCN1CCN2C3=CC=CC=C3N=C2NC(=O)C4=CC(=CC=C4)[N+](=O)[O-] [IRAK-1-4 Inhibitor I]
Summary of the method: as §1

Chain of UniProt P30419 (P30419 whole entry, looked up): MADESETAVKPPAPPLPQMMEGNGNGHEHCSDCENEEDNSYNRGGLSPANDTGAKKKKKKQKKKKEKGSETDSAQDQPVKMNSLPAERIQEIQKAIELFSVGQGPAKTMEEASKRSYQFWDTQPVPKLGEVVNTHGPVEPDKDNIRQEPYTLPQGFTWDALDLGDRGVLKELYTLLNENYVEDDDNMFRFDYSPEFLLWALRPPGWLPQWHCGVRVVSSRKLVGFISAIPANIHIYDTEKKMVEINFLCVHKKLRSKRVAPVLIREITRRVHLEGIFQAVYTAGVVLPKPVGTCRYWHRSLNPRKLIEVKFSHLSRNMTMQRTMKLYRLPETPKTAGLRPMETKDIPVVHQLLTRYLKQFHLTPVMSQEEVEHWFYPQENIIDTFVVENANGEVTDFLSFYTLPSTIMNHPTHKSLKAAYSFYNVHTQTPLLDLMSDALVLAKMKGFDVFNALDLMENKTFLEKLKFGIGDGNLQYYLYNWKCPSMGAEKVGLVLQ
Chain of UniProt Q9UFN0 (Q9UFN0 whole entry, looked up): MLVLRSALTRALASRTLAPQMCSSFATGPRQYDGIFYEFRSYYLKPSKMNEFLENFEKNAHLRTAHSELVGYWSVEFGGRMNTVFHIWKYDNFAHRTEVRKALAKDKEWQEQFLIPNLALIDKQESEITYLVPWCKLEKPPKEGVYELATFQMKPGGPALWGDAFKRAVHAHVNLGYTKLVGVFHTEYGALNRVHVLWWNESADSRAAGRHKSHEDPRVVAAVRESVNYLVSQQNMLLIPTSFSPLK
Chain of UniProt Q08J23 (Q08J23 whole entry, looked up): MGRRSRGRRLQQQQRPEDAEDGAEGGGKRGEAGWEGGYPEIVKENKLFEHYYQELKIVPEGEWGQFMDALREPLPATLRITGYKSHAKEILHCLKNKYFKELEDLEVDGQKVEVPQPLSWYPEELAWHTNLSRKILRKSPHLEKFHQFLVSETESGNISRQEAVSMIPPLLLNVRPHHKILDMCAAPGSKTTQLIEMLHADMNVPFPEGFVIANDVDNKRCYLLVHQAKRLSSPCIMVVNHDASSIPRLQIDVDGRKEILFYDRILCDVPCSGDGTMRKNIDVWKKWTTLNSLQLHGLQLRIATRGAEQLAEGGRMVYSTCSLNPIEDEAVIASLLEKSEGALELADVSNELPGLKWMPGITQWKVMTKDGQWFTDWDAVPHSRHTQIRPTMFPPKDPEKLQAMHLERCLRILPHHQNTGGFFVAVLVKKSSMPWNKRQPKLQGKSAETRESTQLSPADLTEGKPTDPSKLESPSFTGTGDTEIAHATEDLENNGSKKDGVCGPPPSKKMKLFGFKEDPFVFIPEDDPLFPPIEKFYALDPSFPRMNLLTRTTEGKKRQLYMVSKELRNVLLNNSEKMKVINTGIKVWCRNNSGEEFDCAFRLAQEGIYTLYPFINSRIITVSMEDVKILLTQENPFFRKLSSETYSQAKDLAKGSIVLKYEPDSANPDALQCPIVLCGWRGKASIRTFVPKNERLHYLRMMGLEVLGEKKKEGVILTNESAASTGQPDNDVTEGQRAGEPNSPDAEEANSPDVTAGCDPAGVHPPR
Chain of UniProt Q8TDX7 (Q8TDX7 whole entry, looked up): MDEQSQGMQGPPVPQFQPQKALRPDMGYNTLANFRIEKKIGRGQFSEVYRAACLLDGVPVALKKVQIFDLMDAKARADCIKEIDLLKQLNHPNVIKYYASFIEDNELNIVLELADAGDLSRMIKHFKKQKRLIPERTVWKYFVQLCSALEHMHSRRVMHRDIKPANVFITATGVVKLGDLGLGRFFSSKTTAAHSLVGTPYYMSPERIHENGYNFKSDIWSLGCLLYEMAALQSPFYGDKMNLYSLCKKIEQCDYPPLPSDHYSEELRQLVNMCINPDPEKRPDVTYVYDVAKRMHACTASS
Chain of UniProt Q15653 (Q15653 whole entry, looked up): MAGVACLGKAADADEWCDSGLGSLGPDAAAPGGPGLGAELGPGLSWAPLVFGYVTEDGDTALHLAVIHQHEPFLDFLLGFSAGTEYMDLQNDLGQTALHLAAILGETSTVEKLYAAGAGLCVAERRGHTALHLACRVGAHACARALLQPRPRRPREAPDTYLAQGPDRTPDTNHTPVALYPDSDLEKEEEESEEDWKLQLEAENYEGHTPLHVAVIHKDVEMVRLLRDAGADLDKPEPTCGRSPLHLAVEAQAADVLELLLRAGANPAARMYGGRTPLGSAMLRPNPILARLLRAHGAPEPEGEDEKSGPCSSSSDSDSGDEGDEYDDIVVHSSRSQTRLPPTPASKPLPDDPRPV
Chain of UniProt Q96I59 (Q96I59 whole entry, looked up): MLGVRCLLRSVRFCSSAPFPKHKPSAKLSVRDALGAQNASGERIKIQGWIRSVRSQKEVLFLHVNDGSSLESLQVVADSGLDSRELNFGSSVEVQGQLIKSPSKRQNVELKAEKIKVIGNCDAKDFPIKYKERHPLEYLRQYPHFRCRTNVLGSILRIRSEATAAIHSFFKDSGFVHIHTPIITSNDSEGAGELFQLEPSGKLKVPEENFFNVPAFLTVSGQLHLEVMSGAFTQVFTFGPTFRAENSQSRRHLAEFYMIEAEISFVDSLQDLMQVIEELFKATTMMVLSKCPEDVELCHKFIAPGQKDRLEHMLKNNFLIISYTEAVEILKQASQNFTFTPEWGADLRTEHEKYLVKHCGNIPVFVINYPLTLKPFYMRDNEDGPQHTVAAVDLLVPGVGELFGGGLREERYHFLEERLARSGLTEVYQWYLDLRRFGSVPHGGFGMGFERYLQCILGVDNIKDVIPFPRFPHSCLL
Chain of UniProt Q9BYG3 (Q9BYG3 whole entry, looked up): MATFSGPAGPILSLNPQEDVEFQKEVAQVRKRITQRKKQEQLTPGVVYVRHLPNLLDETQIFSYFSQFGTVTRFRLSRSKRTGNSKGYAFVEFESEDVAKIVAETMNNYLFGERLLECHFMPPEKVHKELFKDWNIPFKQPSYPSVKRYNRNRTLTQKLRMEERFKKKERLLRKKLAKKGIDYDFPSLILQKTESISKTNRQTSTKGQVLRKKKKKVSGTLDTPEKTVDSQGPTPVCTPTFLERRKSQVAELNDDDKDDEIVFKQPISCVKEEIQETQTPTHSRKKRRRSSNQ
Chain of UniProt Q12769 (Q12769 whole entry, looked up): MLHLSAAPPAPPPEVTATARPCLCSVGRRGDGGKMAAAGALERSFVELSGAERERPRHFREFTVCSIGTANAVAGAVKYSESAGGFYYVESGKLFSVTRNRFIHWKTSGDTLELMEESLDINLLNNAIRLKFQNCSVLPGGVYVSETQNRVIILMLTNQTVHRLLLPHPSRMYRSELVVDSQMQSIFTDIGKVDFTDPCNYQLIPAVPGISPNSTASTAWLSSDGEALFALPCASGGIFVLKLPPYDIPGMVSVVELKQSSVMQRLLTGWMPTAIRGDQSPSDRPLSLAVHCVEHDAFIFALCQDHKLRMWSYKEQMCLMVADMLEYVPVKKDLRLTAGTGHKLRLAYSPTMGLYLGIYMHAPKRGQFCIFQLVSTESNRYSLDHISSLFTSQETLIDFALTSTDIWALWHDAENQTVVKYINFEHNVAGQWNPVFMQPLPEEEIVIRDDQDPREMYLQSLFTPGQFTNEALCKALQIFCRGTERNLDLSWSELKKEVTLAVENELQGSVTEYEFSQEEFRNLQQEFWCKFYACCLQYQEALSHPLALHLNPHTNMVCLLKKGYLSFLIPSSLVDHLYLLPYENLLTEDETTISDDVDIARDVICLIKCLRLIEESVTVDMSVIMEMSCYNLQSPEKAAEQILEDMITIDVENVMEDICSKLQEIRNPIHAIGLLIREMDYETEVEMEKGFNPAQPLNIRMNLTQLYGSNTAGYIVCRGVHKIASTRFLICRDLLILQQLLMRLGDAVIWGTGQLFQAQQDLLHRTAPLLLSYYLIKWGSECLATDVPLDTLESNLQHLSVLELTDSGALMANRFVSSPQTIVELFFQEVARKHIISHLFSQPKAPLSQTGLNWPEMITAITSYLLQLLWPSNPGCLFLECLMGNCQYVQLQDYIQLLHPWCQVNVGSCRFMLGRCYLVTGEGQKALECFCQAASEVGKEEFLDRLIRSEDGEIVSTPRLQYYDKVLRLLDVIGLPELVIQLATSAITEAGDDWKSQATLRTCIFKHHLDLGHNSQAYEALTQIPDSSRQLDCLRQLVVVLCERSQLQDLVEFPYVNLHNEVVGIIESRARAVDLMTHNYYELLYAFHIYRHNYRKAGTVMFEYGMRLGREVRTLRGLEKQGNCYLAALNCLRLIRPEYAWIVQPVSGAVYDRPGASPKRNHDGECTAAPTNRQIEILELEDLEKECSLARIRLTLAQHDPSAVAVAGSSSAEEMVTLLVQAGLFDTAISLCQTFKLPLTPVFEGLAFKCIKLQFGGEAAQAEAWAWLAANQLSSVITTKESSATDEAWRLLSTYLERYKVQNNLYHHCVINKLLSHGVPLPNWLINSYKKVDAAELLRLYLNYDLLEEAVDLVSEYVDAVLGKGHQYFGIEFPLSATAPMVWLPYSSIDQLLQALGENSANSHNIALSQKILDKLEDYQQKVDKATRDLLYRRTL
Chain of UniProt Q9BRA0 (Q9BRA0 whole entry, looked up): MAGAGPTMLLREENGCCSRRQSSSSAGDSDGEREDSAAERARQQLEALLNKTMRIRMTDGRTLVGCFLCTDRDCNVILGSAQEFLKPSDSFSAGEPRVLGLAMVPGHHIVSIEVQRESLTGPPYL
Chain of UniProt Q9BV86 (Q9BV86 whole entry, looked up): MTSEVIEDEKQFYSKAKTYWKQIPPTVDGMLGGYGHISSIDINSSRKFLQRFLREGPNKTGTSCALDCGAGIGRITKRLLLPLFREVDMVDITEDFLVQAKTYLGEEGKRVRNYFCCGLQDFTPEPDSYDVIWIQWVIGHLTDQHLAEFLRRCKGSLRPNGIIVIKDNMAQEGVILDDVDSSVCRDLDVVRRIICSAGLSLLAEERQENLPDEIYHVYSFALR
Chain of UniProt Q9Y530 (Q9Y530 whole entry, looked up): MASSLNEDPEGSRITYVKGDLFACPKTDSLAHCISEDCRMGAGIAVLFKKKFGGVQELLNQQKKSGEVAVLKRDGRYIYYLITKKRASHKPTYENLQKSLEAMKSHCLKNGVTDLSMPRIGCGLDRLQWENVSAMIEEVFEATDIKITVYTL

Row | Target | log2 fold change (erlotinib) | log2 fold change [1] | log2 fold change [2] | log2 fold change [3] | log2 fold change [4] | log2 fold change [5] | log2 fold change [6] | log2 fold change [7] | log2 fold change [8] | log2 fold change (IRAK-1-4 Inhibitor I)
1 | NNMT (UniProt P40261) | -0.015 | 0.003 | 0.045 | -0.001 | -0.003 | 0.032 | -0.019 | -0.002 | -0.006 | -0.024
2 | NOC2L (UniProt Q9Y3T9) | -0.036 | -0.013 | -0.018 | -0.029 | 0.027 | 0.031 | 0.077 | -0.009 | -0.004 | -0.046
3 | NIFK (UniProt Q9BYG3) | 0 | -0.05 | -0.01 | -0.009 | 0.032 | 0.038 | 0.01 | -0.02 | -0.005 | -0.042
4 | MRPS31 (UniProt Q92665) | -0.015 | -0.042 | 0.056 | 0.042 | -0.021 | -0.028 | -0.048 | -0.022 | 0.02 | 0.005
5 | NPM3 (UniProt O75607) | 0.023 | -0.047 | 0.034 | 0.019 | -0.059 | -0.013 | 0.025 | -0.004 | 0.053 | -0.028
6 | NF1 (UniProt P21359) | 0.072 | -0.031 | -0.02 | -0.056 | -0.008 | -0.003 | -0.089 | 0.017 | 0 | 0.023
7 | NEK7 (UniProt Q8TDX7) | -0.004 | 0.042 | -0.083 | 0 | 0.01 | 0.053 | 0.103 | 0.011 | -0.005 | 0.032
8 | MT-ND1 (UniProt P03886) | -0.061 | -0.227 | -0.14 | 0.055 | -0.036 | -0.005 | 0.061 | -0.038 | 0.02 | 0.004
9 | NUF2 (UniProt Q9BZD4) | 0.009 | 0.006 | -0.012 | 0.03 | -0.002 | -0.047 | -0.047 | -0.039 | -0.004 | -0.039
10 | NSUN7 (UniProt Q8NE18) | -0.037 | -0.271 | 0.019 | -0.095 | 0.198 | -0.031 | -0.087 | -0.026 | -0.042 | 0.068
11 | OTC (UniProt P00480) | 0.09 | 0.138 | -0.096 | -0.121 | -0.049 | -0.074 | -0.069 | -0.074 | -0.095 | 0.125
12 | NTMT1 (UniProt Q9BV86) | 0.002 | 0.031 | 0.02 | 0.055 | -0.001 | -0.002 | 0.014 | 0.021 | 0.042 | -0.033
13 | NUP98 (UniProt P52948) | -0.018 | 0.017 | 0.023 | -0.026 | 0.005 | -0.079 | -0.004 | 0.015 | 0.021 | 0.002
14 | NMT1 (UniProt P30419) | -0.027 | -0.147 | 0.15 | 0.019 | -0.021 | -0.024 | 0.062 | -0.012 | -0.165 | -0.027
15 | NIPSNAP3A (UniProt Q9UFN0) | 0.008 | -0.014 | 0.062 | -0.03 | 0.012 | 0.003 | 0.015 | -0.012 | 0.002 | 0.015
16 | OARD1 (UniProt Q9Y530) | 0.002 | -0.1 | 0.008 | 0.028 | -0.019 | -0.015 | -0.031 | -0.036 | 0.041 | -0.01
17 | NFKBIB (UniProt Q15653) | 0.113 | -0.135 | 0 | 0.03 | 0.025 | -0.026 | 0.06 | 0.016 | -0.008 | 0.052
18 | MVB12A (UniProt Q96EY5) | 0.027 | -0.049 | 0.022 | -0.001 | -0.024 | -0.001 | -0.046 | -0.089 | -0.003 | -0.001
19 | OAT (UniProt P04181) | -0.006 | -0.074 | -0.04 | 0.023 | 0.007 | -0.017 | -0.038 | -0.033 | 0.008 | 0.018
20 | OSBPL3 isoform 2 (UniProt Q9H4L5) | 0.292 | 0.206 | 0.038 | 0.079 | -0.04 | 0.189 | 0.135 | -0.001 | -0.018 | -0.183
21 | OCRL (UniProt Q01968) | -0.057 | -0.031 | 0.04 | 0.085 | -0.012 | 0.054 | -0.1 | 0.02 | 0.055 | 0.068
22 | NSUN2 (UniProt Q08J23) | 0.004 | 0.04 | -0.018 | 0.006 | 0.004 | -0.006 | -0.016 | 0.033 | -0.018 | -0.002
23 | NR2C2 isoform 2 (UniProt P49116) | 0.006 | 0.135 | -0.014 | 0.134 | -0.012 | 0.064 | -0.035 | 0.061 | -0.041 | -0.019
24 | PBK (UniProt Q96KB5) | 0.012 | 0.026 | -0.044 | 0.014 | -0.014 | 0.008 | -0.001 | -0.007 | -0.011 | -0.007
25 | NCAPH (UniProt Q15003) | 0.036 | -0.008 | -0.006 | -0.007 | -0.002 | -0.012 | -0.063 | -0.008 | -0.018 | 0
26 | NARS2 (UniProt Q96I59) | -0.027 | -0.034 | -0.045 | 0.031 | 0.022 | -0.021 | -0.04 | 0.027 | -0.027 | -0.088
27 | MYOM1 (UniProt P52179) | -0.015 | 0.033 | -0.062 | -0.228 | -0.076 | -0.009 | 0.098 | -0.023 | 0.142 | 0.503 (active)
28 | NUP160 (UniProt Q12769) | 0.038 | 0.041 | -0.033 | -0.006 | 0.038 | -0.012 | -0.075 | -0.029 | 0.015 | -0.013
29 | NAA38 isoform 2 (UniProt Q9BRA0) | 0.049 | -0.065 | 0.013 | 0.019 | -0.045 | -0.055 | 0.008 | -0.052 | 0.008 | 0.031
